In PubChem BioAssay AID1479 (National Center for Advancing Translational Sciences (NCATS), 2009):
Screen size: about 280,000 compounds; about 820 (0.29%) were called active. A call without a number means that no potency is given here. Roughly 1% stayed inconclusive and do not appear here. Calls come from the whole dose curve; as a rule, active = well fitted curve in either direction with a large enough effect; inconclusive = small, poorly fitted or top-dose-only effect; inactive = flat fitted curve, though single readings scatter. Many of the other results were omitted from the sample, so actives are more common in it than they were.

Assay: Total Fluorescence Counterscreen for Inhibitors of the Interaction of Thyroid Hormone Receptor and Steroid Receptor Coregulator 2
Conditions: TRb/SRC2 Texas Red total fluorescence interference; series mostly up to 106 µM
Description: NIH Molecular Libraries Probe Production Network [MLPCN]
NIH Chemical Genomics Center [NCGC]
Assay Provider: R. Kip Guy, St. Jude Children's Research Hospital
Thyroid receptor (TR) regulates many homeostatic processes including basal metabolism, cardiovascular function, body weight, and lipid trafficking. TR modulators are potential therapeutics for obesity and hyperlipidemias but current thyroid analogs have undesirable side effects, particularly cardiac stimulation. To identify inhibitors that specifically prevent the interaction of TR with the steroid receptor […] 2 (SRC2), a fluorescence polarization assay was screened. This assay detects interaction of the ligand-binding domain of human TRb with a Texas Red labeled SRC2 peptide, corresponding to a 20 amino acid region of the nuclear receptor interaction domain (Arnold et al., 2006). Total fluorescence (555 nm excitation and 632 nm emission) was measured to identify potential fluorescent and light absorbing compounds. Such compounds may be artifacts that interfere with the fluorescence polarization assay.
Arnold, L. A.; Estebanez-Perpina, E.; Togashi, M.; Shelat, A.; Ocasio, C. A.; McReynolds, A. C.; Nguyen, P.; Baxter, J. D.; Fletterick, R. J.; Webb, P.; Guy, R. K. A high-throughput screening method to identify small molecule inhibitors of thyroid hormone receptor coactivator binding. Sci STKE 2006, p 13.
NCGC Assay Protocol Summary:
For screening, 5 uL/well 0.6 uM TRb and 20 nM SRC2 Texas Red in protein buffer (20mM Tris hydrochloride, 100mM NaCl, 10% glycerol, 1mM EDTA, 0.01% NP-40, 1mM DTT, 1uM T3 and 5% DMSO) was dispensed into black solid 1536-well plates (Grenier) using a solenoid-based dispenser. Following transfer of 23 nL compound or DMSO vehicle by a pin tool, the plates were centrifuged 15 s at 1000 RPM and incubated 5 hr at ambient temperature. The plates were read by an Envision (Perkin Elmer) to detect fluorescence polarization of SRC2 Texas Red (555 nm excitation and 632 nm emission). Data were normalized to unbound (all components except TRb) and bound SRC2 Texas Red controls. Total fluorescence (TF) was calculated as follows: TF = S + 2P where S and P are fluorescence readings in the parallel and perpendicular channels, respectively.
Keywords: NIH Roadmap, MLPCN, MLI, MLSMR, qHTS, NCGC, qHTS, thyroid hormone receptor, steroid receptor coactivator, fluorescence polarization
Potency is the fitted concentration of half-maximal effect; tags give direction and shape of the fitted curve or compound fluorescence and quenching.

**Q.** Which Potency does the source give for `CCc1ccccc1NC(=O)Cn1c(=O)n(-c2cccc(C)c2)c(=O)c2c1c1cc(OC)ccc1n2C` here?
**A.** inactive

**Q.** For `Cc1ccc(C)c(N2CCN(C(c3ccccc3)c3nnc(-c4ccccc4)o3)CC2)c1` (stereo not drawn), which Potency is on record?
**A.** inactive

**Q.** For `Fc1ccc(CN2CCc3nc(Nc4ccccc4)ncc3C2)cc1F`, which Potency is on record?
**A.** inactive

**Q.** With `CN(C)S(=O)(=O)c1cccc(NC(=S)N/N=C/C(=O)c2ccccc2)c1` as the compound, how does the Potency read?
**A.** 4.47 µM [quencher] (active)

**Q.** With `CCCC(=O)Nc1ccc(NC(=O)c2sc3ccccc3c2Cl)cc1` as the compound, how does the Potency read?
**A.** 1.26 µM [quencher] (active)

**Q.** For `COc1cccc(CNC(=O)c2ccc3c(c2)N(Cc2ccc(C(F)(F)F)cc2)C(=O)c2ccccc2S3)c1OC`, which Potency is on record?
**A.** 31.6 µM [quencher] (active)

**Q.** With `CCOc1ccccc1CNC(=O)C1CCCN(S(=O)(=O)c2ccc3c(ccn3C)c2)C1` (stereo not drawn) as the compound, how does the Potency read?
**A.** inactive

**Q.** With `COc1ccc(-c2cn(-c3ccc(OC)cc3)c(=S)[nH]2)cc1` as the compound, how does the Potency read?
**A.** inactive

**Q.** With `CCn1cc(C(=O)N2CCN(c3cc(Cl)ccc3C)CC2)c(=O)c2cc(S(=O)(=O)N3CCCC3)ccc21` as the compound, how does the Potency read?
**A.** inactive

**Q.** With `O=C(NCCCN1CCN(c2cccc(Cl)c2)CC1)c1nnc(Cc2ccc(F)cc2Cl)o1` as the compound, how does the Potency read?
**A.** inactive

**Q.** For `Cc1cc2oc(=O)cc(CN3CCN(S(=O)(=O)c4cccs4)CC3)c2cc1C(C)C`, which Potency is on record?
**A.** 7.08 µM [quencher] (active)

**Q.** Which Potency does the source give for `COc1ccc(OC)c(CN2C(=O)CCC2(C)C(=O)NC2CCCCCC2)c1` (stereo not drawn) here?
**A.** inactive

**Q.** With `CCS(=O)(=O)N1CCc2cc(C(=O)NCc3ccc(C)cc3)ccc21` as the compound, how does the Potency read?
**A.** inactive

**Q.** For `C=Cc1ccc(Cn2c(C(=O)O)c(CNC3CCCC3)c3ccc(C)cc32)cc1`, which Potency is on record?
**A.** inactive

**Q.** With `CN1c2ccc(Cl)cc2-c2nc(SCC(=O)Nc3cc(F)ccc3F)ncc2S1(=O)=O` as the compound, how does the Potency read?
**A.** inactive

**Q.** Which Potency does the source give for `CCc1nnc2c3ccccc3nc(N3CCN(c4ccc(C)cc4C)CC3)n12` here?
**A.** inactive

**Q.** With `COc1ccc(CNc2nc(-c3ccc(Cl)cc3)nn2S(=O)(=O)c2ccc(C)cc2)cc1` as the compound, how does the Potency read?
**A.** inactive

**Q.** Which Potency does the source give for `Oc1ccc(O)c2c(O)cccc12` here?
**A.** 28.2 µM [quencher] (active)

**Q.** For `O=C(NCCc1ccccc1)c1cnc2sc(N3CCCC3)nn2c1=O`, which Potency is on record?
**A.** inactive

**Q.** For `COc1cccc(CNC(=O)c2ccc3c(c2)sc2nc(-c4cccc(OC)c4)cn23)c1`, which Potency is on record?
**A.** inactive

**Q.** Which Potency does the source give for `COc1cccc(CN2C(=O)CCC2(C)C(=O)NC2CCCCCC2)c1` (stereo not drawn) here?
**A.** inactive

**Q.** For `CCOC(=O)c1scc(-c2ccc(C)cc2)c1S(=O)(=O)Nc1cc(C)ccc1C`, which Potency is on record?
**A.** inactive

**Q.** Which Potency does the source give for `CCCN(CCC)CCNC(=O)c1ccc2c(c1)NC(=O)C(CS(=O)(=O)Cc1cccc(Br)c1)N2` (stereo not drawn) here?
**A.** inactive

**Q.** With `CSc1ccccc1NC(=O)CCS(=O)(=O)c1nc(-c2cccs2)cc(C(F)(F)F)n1` as the compound, how does the Potency read?
**A.** inactive

**Q.** With `Cn1c(=O)n(C)c2cc(C(=O)Nc3ccc4c(c3)OCO4)ccc21` as the compound, how does the Potency read?
**A.** inactive

**Q.** Which Potency does the source give for `Cc1c2cnn(-c3ccccc3)c(=O)c2c(C)n1C(C)C(=O)Nc1ccc(Br)cc1F` (stereo not drawn) here?
**A.** inactive

**Q.** With `COc1cc(OC)cc(-c2nc3nc(C)c(CCC(=O)Nc4ccccc4)c(C)n3n2)c1` as the compound, how does the Potency read?
**A.** inactive

**Q.** Which Potency does the source give for `CCOC(=O)c1cccc(NC(=O)c2cc(S(=O)(=O)N3CCCC(C)C3)cn2C)c1` (stereo not drawn) here?
**A.** inactive

**Q.** For `Cc1ccc(-n2nc(C)c3c(C)cc(=O)n(CC(=O)Nc4ccc(C(C)C)cc4)c32)cc1`, which Potency is on record?
**A.** inactive

**Q.** Which Potency does the source give for `Fc1ccc(-c2nn(-c3ccccc3Cl)c3c2cnc2ccccc23)cc1` here?
**A.** inactive

**Q.** For `Cc1ccc(-c2cn3c(n2)sc2cc(C(=O)NCc4cccs4)ccc23)c(C)c1`, which Potency is on record?
**A.** inactive

**Q.** With `COc1ccccc1N1CCN(c2ncnc3onc(-c4ccc(F)cc4)c23)CC1` as the compound, how does the Potency read?
**A.** inactive

**Q.** With `CCOc1ccc(N2CC(C)Cn3c2nc2c3c(=O)n(Cc3c(F)cccc3Cl)c(=O)n2C)cc1` (stereo not drawn) as the compound, how does the Potency read?
**A.** inactive

**Q.** With `Cc1c(NC(=O)C(C)(C)C)cccc1-c1nc2ccccc2s1` as the compound, how does the Potency read?
**A.** inactive

**Q.** Which Potency does the source give for `O=C(CCn1c(=O)oc2ccccc21)Nc1ccon1` here?
**A.** inactive

**Q.** For `CCOC(=O)c1ccc(NC(=O)CCn2c(=O)oc3ccccc32)cc1`, which Potency is on record?
**A.** 501 µM [quencher] (active)

**Q.** Which Potency does the source give for `O=C(Nc1nnc(S(=O)(=O)N2CCCc3ccccc32)s1)c1cccc(F)c1` here?
**A.** inactive

**Q.** With `COc1ccc(CCC(=O)NCc2ccc3c(c2)CCN3C(=O)c2ccc(F)cc2)cc1` as the compound, how does the Potency read?
**A.** inactive

**Q.** Which Potency does the source give for `COc1ccc(S(=O)(=O)NCc2cccn2Cc2cccc(C)c2)cc1Cl` here?
**A.** inactive

**Q.** With `Cc1c(Cl)cccc1NC(=O)C1CCCN(c2ncnc3onc(C)c23)C1` (stereo not drawn) as the compound, how does the Potency read?
**A.** inactive

**Q.** Which Potency does the source give for `Cc1ccccc1C(=O)Nc1nnc(S(=O)(=O)N(C)c2ccc(Cl)cc2)s1` here?
**A.** 31.6 µM [quencher] (active)

**Q.** For `COc1ccc(Cl)cc1NC(=O)CCn1c(=O)c2cccn2c2ccccc21`, which Potency is on record?
**A.** inactive

**Q.** With `N#C/C(=C\c1ccc(N2CCOCC2)o1)C(=O)N1CCOCC1` as the compound, how does the Potency read?
**A.** inactive

**Q.** Which Potency does the source give for `CCC(C(=O)NCc1ccc(OC)cc1)n1nc(C)n2c(cc3occc32)c1=O` (stereo not drawn) here?
**A.** inactive

**Q.** For `Cc1ccc(C(=O)Nc2cc3c(cc2N2CCCC2)n(C)c(=O)c(=O)n3C)cc1`, which Potency is on record?
**A.** inactive

**Q.** Which Potency does the source give for `CCOCCCNC(=O)c1c(NC(=O)Cc2coc3ccc(C)cc23)sc2c1CCC2` here?
**A.** 35.5 µM [quencher] (active)

**Q.** For `Cc1ccc(CN2CCCn3nc(C(=O)NCc4ccccc4Cl)cc3C2=O)cc1`, which Potency is on record?
**A.** inactive

**Q.** For `CCOc1cc(C2c3c(-c4ccc(Br)cc4)n[nH]c3C(=O)N2c2ccc(Cl)cc2)ccc1O` (stereo not drawn), which Potency is on record?
**A.** inactive
